Data published in PubChem BioAssay (NCI).
Compounds without any hit were thinned out: in the full panel of roughly 83,000, 20% have a hit.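 Growth was measured after 48 h exposure to one concentration of compound in 96-well plates. Values under 10 count as active.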 The source made the active and inactive calls.

Key:
Assay in all cases: NCI-60 one-dose screen, 48 h (100 = growth as untreated, 0 = no growth, -100 = all killed)
Conditions in all cases: 10 µM unless noted
[1] = system: DU-145 prostate
[2] = system: K-562 leukemia
[3] = system: MALME-3M melanoma
[4] = system: MDA-MB-231 breast
[5] = system: SF-268 CNS
[6] = system: SF-295 CNS
[7] = system: SF-539 CNS
[8] = system: UACC-257 melanoma
[9] = system: M14 melanoma
[10] = system: RXF 393 renal

Measured: growth

Cc1cn(C2CC(F)C(CO)O2)c(=O)[nH]c1=O (centres undefined)
inactive: [1] 108% | [2] 58.3% | [3] 85.1% | [4] 98.3% | [5] 103% | [6] 76.8% | [7] 107% | [8] 91.8% | [9] 89%

COc1cc(NC(=O)c2cc(OC)c3ccn(C)c3c2)cc2c1C[C@]1(C)CC[C@@H](O)C(C)(C)[C@H]1O2
inactive: [1] 71.5% | [2] 20.2% | [3] 49.9% | [4] 57.7% | [5] 66.7% | [7] 20.3% | [8] 62.2% | [9] 23.7%
active: [6] -39.6%

COC(=O)c1ccc(NC(N)=NCC(C)(C)COc2ccc(C(F)(F)F)cc2)nc1
active: [2] -31.8%
inactive: [1] 68.8% | [3] 82.4% | [4] 48.8% | [10] 70.7% | [5] 66.8% | [6] 57.1% | [7] 82.6% | [8] 62.4% | [9] 55.6%

O=C1c2ccccc2C(=O)c2c(NCCN=Cc3c(O)ccc4ccccc34)cccc21
active: [8] -5.35%
inactive: [1] 51.7% | [2] 77.7% | [3] 113% | [4] 84.4% | [5] 82.3% | [6] 65.1% | [7] 91.4% | [9] 65.8%

NC(CSC(c1ccccc1)(c1ccccc1)c1ccc(F)cc1)C(=O)O (centres undefined)
active: [1] -40.3% | [2] -4.92% | [4] -18.6% | [6] 0.119% | [7] -7.79% | [8] -15.2% | [9] -55.4%
inactive: [3] 30.6% | [5] 24.4%

O=C1CN(CCN2CC(=O)NC(=O)C2)CC(=O)N1
inactive: [1] 90.7% | [2] 106% | [3] 94.5% | [4] 102% | [5] 108% | [6] 85.9% | [7] 118% | [8] 104% | [9] 94.8%

Nc1ncnc2c1ncn2C1OC(COC(c2ccccc2)(c2ccccc2)c2ccccc2)C(O)C1O (centres undefined)
inactive: [1] 73% | [2] 82.3% | [3] 95.5% | [4] 84.5% | [5] 100% | [6] 48.1% | [7] 103% | [8] 108% | [9] 101%

CCC1CN2C(=N1)c1ccccc1-c1cc(Cl)ccc12 (centres undefined)
active: [2] 2.32% | [3] -4.57% | [8] -28.8%
inactive: [1] 17.4% | [4] 47.9% | [5] 25% | [6] 12% | [7] 17% | [9] 21.7%

Nc1nc2ccc(CNc3ccc(C(=O)NC(CC(=O)O)C(=O)O)cc3)cc2c(=O)[nH]1 (centres undefined)
inactive: [1] 44.9% | [2] 12.2% | [3] 71.7% | [4] 120% | [5] 40.1% | [6] 29.8% | [7] 38.4% | [8] 42.3% | [9] 32.8%

COc1ccc2c(c1)nnn1c3ncccc3c(N=O)c21
active: [1] -56.1% | [2] -75% | [3] -8.37% | [4] -31.2% | [5] -50.4% | [7] -71.2% | [8] -10% | [9] -67.5%
inactive: [6] 24.2%

Cc1[nH]n(C(=O)c2ccncc2)c(=O)c1N=Nc1ccc(S(=O)(=O)Nc2ccncn2)cc1
inactive: [1] 126% | [2] 55.3% | [3] 124% | [4] 103% | [5] 95.5% | [6] 134% | [7] 107% | [9] 106%
active: [8] -1.41%

O=C(NOC1OC(CO)C(O)C(O)C1O)Nc1ccccc1 (centres undefined)
inactive: [1] 108% | [2] 69% | [3] 94.8% | [4] 99.2% | [5] 85.7% | [6] 98.5% | [7] 103% | [8] 107% | [9] 108%

O=C(Nc1ccccc1F)Nc1ccccc1Cl
inactive: [1] 103% | [2] 55.8% | [3] 74% | [4] 85.8% | [5] 91% | [6] 81.4% | [7] 91% | [8] 96.1% | [9] 100%

COc1ccc(-c2cnc(-c3ccc(F)cc3)[nH]2)cc1
inactive: [1] 113% | [2] 57.1% | [3] 288% | [4] 100% | [5] 92.6% | [6] 96.6% | [7] 105%
active: [8] -25.1% | [9] -17.3%

CC1(C)N=C(N)N=C(N)N1c1cccc(CCCCc2ccccc2)c1
active: [2] -44.7% | [3] -1.54% | [6] 3.96% | [7] 4.72% | [8] -34.8% | [9] 6.98%
inactive: [1] 31.1% | [4] 45.4% | [5] 10.8%

CC1(C)N=C(N)N=C(N)N1c1ccc(F)c(C(F)(F)F)c1
inactive: [1] 38.5% | [2] 16.9% | [3] 74.1% | [4] 73.5% | [5] 23.2% | [6] 19.5% | [7] 23.2% | [8] 25.2% | [9] 24%

O=C1OC(c2ccc(-c3ccccc3)cc2)=C/C1=C/C=C/c1ccccc1
active: [8] -13.8%
inactive: [1] 111% | [2] 96% | [3] 104% | [4] 105% | [5] 90.5% | [6] 65.6% | [7] 105% | [9] 112%

COc1ccc(/C=C2\CS(=O)(=O)C/C(=C\c3ccc(OC)cc3)C2=O)cc1
active: [1] -44.2% | [2] -15.4% | [3] -23% | [4] 8.06% | [5] -24.7% | [6] -14.4% | [7] -54.6% | [8] -80.5% | [9] -78.1%

CC1=C[S+](c2ccccc2)c2cccc3cc4ccccc4c1c23 (centres undefined)
active: [1] -10.8% | [2] -27.2% | [3] -41.2% | [4] -10.4% | [5] -38.7% | [6] -0.638% | [7] -88.2% | [8] -88.8% | [9] -64.4%

CC(=O)N1N=C(CCC(=O)c2nc3ccc([N+](=O)[O-])cc3[nH]2)OC1c1ccc(O)cc1 (centres undefined)
inactive: [1] 108% | [3] 94.4% | [4] 102% | [10] 111% | [5] 97.7% | [6] 96.4% | [7] 100% | [8] 103% | [9] 103%

C=CCn1c(SCC(=O)Nc2ccc(C(=O)/C=C/c3cc(OC)c(OC)c(OC)c3)cc2)nnc1-c1ccc(OC)cc1
active: [1] 5.32% | [10] -81.6% | [5] 5.5% | [6] -21.4% | [7] -17.6% | [9] 6.88%
inactive: [3] 46.1% | [4] 13.8% | [8] 13.6%

COC(=O)CCCNS(=O)(=O)c1cc(C(=O)Nc2ccc(NC(=O)c3cc(S(=O)(=O)NCCCC(=O)OC)c(O)c(O)c3O)cc2)c(O)c(O)c1O
inactive: [1] 98.1% | [3] 105% | [4] 94.7% | [10] 107% | [5] 91.9% | [6] 98.1% | [7] 102% | [8] 96.2% | [9] 98.3%

O=[N+]([O-])c1ccc(NS(=O)(=O)c2cc(Cl)ccc2Cl)c2ccccc12
inactive: [1] 73% | [3] 43.2% | [4] 71% | [10] 42.6% | [5] 47.9% | [6] 37.7% | [7] 44.9% | [8] 33.7% | [9] 45.4%

COc1cc(/C=C/C(=O)N2CCC=CC2=O)cc(OC)c1OC
active: [10] 9.03%
inactive: [1] 43.5% | [3] 10.5% | [4] 45.9% | [5] 85.1% | [6] 94.1% | [7] 29.6% | [8] 66.4% | [9] 55.7%

Clc1ccc2c(NCCNc3nc(Cl)nc4ccccc34)ccnc2c1
inactive: [8] 91.1%
active: [1] -3.33% | [3] -87.3% | [4] -87.8% | [10] -77.2% | [5] -58.1% | [6] -76.7% | [7] -84% | [9] -89.1%

O=C(O)c1cn(C2CC2)c2cc(N3CCN(C(=O)CSc4nc(NS(=O)(=O)c5ccccc5)cc(=O)[nH]4)CC3)c(F)cc2c1=O
inactive: [1] 101% | [3] 82.4% | [4] 100% | [10] 112% | [5] 93.7% | [6] 104% | [7] 98.1% | [8] 95% | [9] 83.7%

FC(F)(F)c1cn(CC2CNC2)c2ncnc(Cl)c12
inactive: [1] 108% | [3] 122% | [4] 100% | [10] 112% | [5] 99.2% | [6] 100% | [7] 109% | [8] 85.6% | [9] 109%
